# Results taken from PubChem BioAssay (EPA / NIEHS).
# Calls of active or inactive are those of the source. Rule for the calls: active = hit-call score of the fitted dose curve at least 0.9, where 1 is the maximum; inactive = score below 0.9.
# Columns and labels:
# [1] = ATG_CRE_CIS: Attagene CIS-FACTORIAL HepG2 Assay for human cAMP Responsive Element (CRE) binding protein 3 (AID 2282926); conditions: HepG2 CRE cis-reporter, Attagene multiplexed mRNA; actives raise or lower the signal
# Method in brief: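 We dosed HepG2 cells bearing multiple cis-promoter reporter units for 24 h and measured reporter mRNA by RT-PCR with capillary electrophoresis detection. Bidirectional concentration-response fitting used DMSO as negative control.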
# [2] = biological target: CCAAT/enhancer-binding protein beta (Homo sapiens) (UniProt P17676); assay: ATG_C_EBP_CIS: Attagene CIS-FACTORIAL HepG2 Assay for human CCAAT/Enhancer Binding Protein (C/EBP) beta (AID 2282927); conditions: HepG2 Attagene cis-factorial transcription factor reporter; actives raise or lower the signal
# Sequence of CCAAT/enhancer-binding protein beta (Homo sapiens) (P17676 whole entry, looked up): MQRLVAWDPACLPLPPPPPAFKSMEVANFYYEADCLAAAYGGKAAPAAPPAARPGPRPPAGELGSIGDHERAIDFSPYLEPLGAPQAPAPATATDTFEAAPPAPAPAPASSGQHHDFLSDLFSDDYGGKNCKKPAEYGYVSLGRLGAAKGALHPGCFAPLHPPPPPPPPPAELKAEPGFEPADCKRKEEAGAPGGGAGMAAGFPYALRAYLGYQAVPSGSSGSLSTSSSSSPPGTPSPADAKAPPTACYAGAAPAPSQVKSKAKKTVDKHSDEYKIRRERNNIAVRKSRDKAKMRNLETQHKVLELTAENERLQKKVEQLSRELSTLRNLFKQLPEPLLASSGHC
# Method in brief: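 Following a 24 h incubation with test chemical, transfected HepG2 cells yielded RNA whose reporter transcripts were quantified by RT-PCR and fluorescent capillary electrophoresis, with DMSO serving as baseline for bidirectional fitting.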
# [3] = ATG_CMV_CIS: Attagene CIS-FACTORIAL HepG2 Assay for human CMV (Internal Marker) (AID 2282928); conditions: HepG2 CMV promoter reporter, transcription factor profiling; actives raise or lower the signal;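 note: endpoint acts as a background internal control marker rather than a target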
# Method in brief: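 After transient transfection of HepG2 with reporter transcription units driven by cis-regulatory promoters, cells receive test chemical for 24 h. Labeled reporter amplicons, digested with HpaI, are sized and quantified by capillary electrophoresis against DMSO.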
# [4] = ATG_DR4_LXR_CIS: Attagene CIS-FACTORIAL HepG2 Assay for human Liver X Receptor (LXR), DR4 submotif (AID 2282929); conditions: HepG2 Attagene DR4 cis-reporter, mRNA transcription; actives raise or lower the signal
# Method in brief: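 Readout: reporter transcript fluorescence after RT-PCR and capillary electrophoresis, fitted bidirectionally against DMSO controls. Human HepG2 liver cells carried transiently transfected multiplexed reporter constructs; endogenous transcription factor activity measured 24 h post-dosing.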
# [5] = biological target: Aryl hydrocarbon receptor (Homo sapiens) (UniProt P35869); assay: ATG_Ahr_CIS: Attagene CIS-FACTORIAL HepG2 Assay for human Aryl Hydrocarbon Receptor (Ahr) (AID 2282930); conditions: HepG2 AhR cis-factorial reporter transcription; actives raise or lower the signal
# Sequence of Aryl hydrocarbon receptor (Homo sapiens) (P35869 whole entry, looked up): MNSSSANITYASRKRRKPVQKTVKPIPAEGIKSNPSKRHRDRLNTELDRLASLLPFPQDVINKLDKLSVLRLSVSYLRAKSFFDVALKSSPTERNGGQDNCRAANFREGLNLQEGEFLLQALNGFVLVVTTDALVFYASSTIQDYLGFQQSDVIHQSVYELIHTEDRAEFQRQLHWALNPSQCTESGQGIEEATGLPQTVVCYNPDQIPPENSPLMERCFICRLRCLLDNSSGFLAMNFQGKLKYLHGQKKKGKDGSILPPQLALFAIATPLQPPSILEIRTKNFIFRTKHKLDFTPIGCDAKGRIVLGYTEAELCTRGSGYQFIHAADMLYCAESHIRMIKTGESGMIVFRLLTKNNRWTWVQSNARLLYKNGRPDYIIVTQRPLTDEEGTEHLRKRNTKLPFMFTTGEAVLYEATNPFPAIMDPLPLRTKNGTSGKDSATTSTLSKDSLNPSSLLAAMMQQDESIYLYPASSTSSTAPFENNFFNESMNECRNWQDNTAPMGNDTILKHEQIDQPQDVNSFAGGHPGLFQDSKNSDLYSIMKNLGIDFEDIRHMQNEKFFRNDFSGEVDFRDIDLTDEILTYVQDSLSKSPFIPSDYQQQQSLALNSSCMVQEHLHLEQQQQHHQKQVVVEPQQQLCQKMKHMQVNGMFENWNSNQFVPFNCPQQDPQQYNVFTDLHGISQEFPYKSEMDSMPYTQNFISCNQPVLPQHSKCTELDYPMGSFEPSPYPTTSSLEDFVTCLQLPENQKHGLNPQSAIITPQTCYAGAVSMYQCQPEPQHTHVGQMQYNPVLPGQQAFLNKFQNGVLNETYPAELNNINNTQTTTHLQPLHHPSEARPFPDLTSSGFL
# Method in brief: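 Values derive from bidirectional fitting against DMSO negative control. Underlying signal: cis-element reporter mRNA in transiently transfected HepG2, harvested 24 h post-dose and measured by RT-PCR plus capillary electrophoresis.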
# [6] = ATG_AP_1_CIS: Attagene CIS-FACTORIAL HepG2 Assay for human Activator Protein 1 (AP-1) (AID 2282931); conditions: HepG2 Attagene cis-factorial AP-1 reporter mRNA; actives raise or lower the signal
# Method in brief: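 Reporter transcripts were measured 24 h after dosing by RT-PCR and capillary electrophoresis of fluorescent fragments. Cells: HepG2 carrying transfected cis-regulated reporter constructs reading endogenous factor activity. Gain or loss fitted against DMSO.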
# [7] = ATG_AP_2_CIS: Attagene CIS-FACTORIAL HepG2 Assay for human Activator Protein 2 (AP-2) (AID 2282932); conditions: HepG2 AP-2 cis-reporter, Attagene transcription factor profiling; actives raise or lower the signal
# Method in brief: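 HepG2 cells were transiently transfected with multiple cis-promoter reporter transcription units and dosed for 24 h. Reporter mRNA was measured by RT-PCR with capillary electrophoresis fluorescence; bidirectional fits relative to DMSO baseline.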
# [8] = ATG_BRE_CIS: Attagene CIS-FACTORIAL HepG2 Assay for human Bone Morphogenetic Protein (BMP) Response Element (BRE) (AID 2282933); conditions: HepG2 BMP response element reporter, Attagene transcription factor profiling; actives raise or lower the signal
# Method in brief: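 Gain- or loss-of-signal was derived by bidirectional fitting against DMSO controls. The signal came from reporter mRNA, measured by RT-PCR and capillary electrophoresis, in HepG2 cells transiently carrying multiple reporter units and dosed for 24 h.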
# [9] = biological target: Retinoic acid receptor alpha (Homo sapiens) (UniProt P10276); assay: ATG_DR5_RAR_CIS: Attagene CIS-FACTORIAL HepG2 Assay for human Retinoic Acid Receptor Alpha (RARE), DR5 submotif (AID 2282934); conditions: HepG2 Attagene cis-factorial RARE DR5 reporter, mRNA; actives raise or lower the signal
# Sequence of Retinoic acid receptor alpha (Homo sapiens) (P10276 whole entry, looked up): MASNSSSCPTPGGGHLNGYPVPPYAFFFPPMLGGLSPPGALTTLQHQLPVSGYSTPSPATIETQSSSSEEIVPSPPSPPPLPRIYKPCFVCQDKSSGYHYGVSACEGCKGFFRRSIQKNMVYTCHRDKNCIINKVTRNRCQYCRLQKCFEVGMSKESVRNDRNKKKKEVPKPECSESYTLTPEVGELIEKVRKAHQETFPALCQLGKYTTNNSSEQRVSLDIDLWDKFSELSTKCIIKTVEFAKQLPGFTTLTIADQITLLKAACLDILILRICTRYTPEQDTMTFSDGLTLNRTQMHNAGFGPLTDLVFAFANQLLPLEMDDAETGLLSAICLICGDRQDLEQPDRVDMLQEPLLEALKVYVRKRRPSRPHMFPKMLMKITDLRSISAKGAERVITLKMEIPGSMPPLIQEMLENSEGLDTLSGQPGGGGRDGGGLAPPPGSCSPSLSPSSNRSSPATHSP
# Method in brief: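 Endpoint fitted in both directions relative to DMSO as negative control. It reflects DR5 cis-element reporter mRNA induction in transiently transfected HepG2 cells, measured 24 h after dosing through RT-PCR and fluorescent capillary electrophoresis.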
# [10] = biological target: Transcription factor E2F1 (Homo sapiens) (UniProt Q01094); assay: ATG_E2F_CIS: Attagene CIS-FACTORIAL HepG2 Assay for human E2F Transcription Factor 1 (AID 2282935); conditions: HepG2 Attagene cis-reporter, E2F reporter RNA transcripts; actives raise or lower the signal
# Sequence of Transcription factor E2F1 (Homo sapiens) (Q01094 whole entry, looked up): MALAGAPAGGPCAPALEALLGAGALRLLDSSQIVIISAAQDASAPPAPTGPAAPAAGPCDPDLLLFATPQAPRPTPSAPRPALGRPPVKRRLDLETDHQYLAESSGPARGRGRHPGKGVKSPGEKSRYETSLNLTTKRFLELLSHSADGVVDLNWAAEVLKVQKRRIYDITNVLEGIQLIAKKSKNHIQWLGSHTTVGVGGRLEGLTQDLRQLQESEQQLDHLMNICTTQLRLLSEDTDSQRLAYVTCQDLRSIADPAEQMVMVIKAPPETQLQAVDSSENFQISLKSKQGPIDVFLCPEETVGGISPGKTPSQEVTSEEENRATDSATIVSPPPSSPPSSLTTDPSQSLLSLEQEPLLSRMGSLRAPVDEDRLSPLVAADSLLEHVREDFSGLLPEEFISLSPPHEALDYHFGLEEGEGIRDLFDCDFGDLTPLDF
# Method in brief: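 HepG2 cells transiently transfected with multiplexed cis-element reporter units, dosed for 24 h. Reporter mRNA measured by RT-PCR, 6-FAM primer-extension labeling, HpaI digestion and capillary electrophoresis; bidirectional fit versus DMSO baseline.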
SMILES,outcome [1],outcome [2],outcome [3],outcome [4],outcome [5],outcome [6],outcome [7],outcome [8],AC50 [5],outcome [9],outcome [10],AC50 [3],AC50 [7],AC50 [8],AC50 [4],AC50 [6],AC50 [10]
CC(=O)[O][Al][O]C(C)=O,inactive,inactive,inactive,inactive,inactive,inactive,inactive,inactive,–,–,–,–,–,–,–,–,–
CCCCCNCCCCC,inactive,inactive,inactive,inactive,inactive,inactive,inactive,inactive,–,–,–,–,–,–,–,–,–
CC1(CO)CN(c2ccccc2)NC1=O (stereo not drawn),inactive,inactive,inactive,inactive,–,inactive,inactive,inactive,9.8 µM (active),–,–,–,–,–,–,–,–
CN(C)CCOCCN(C)C,inactive,inactive,inactive,inactive,inactive,inactive,inactive,inactive,–,–,–,–,–,–,–,–,–
CC1(C)C(=O)N(Br)C(=O)N1Cl,inactive,inactive,inactive,inactive,inactive,inactive,inactive,inactive,–,inactive,inactive,–,–,–,–,–,–
CC(C)C1CCC(O)CC1 (stereo not drawn),inactive,inactive,inactive,inactive,inactive,inactive,inactive,inactive,–,–,–,–,–,–,–,–,–
CC1(C)[C@@H]2CC[C@@]1(C)[C@H](O)C2,inactive,inactive,inactive,inactive,inactive,inactive,inactive,inactive,–,–,–,–,–,–,–,–,–
COCCCOc1ccnc(CS(=O)c2nc3ccccc3[nH]2)c1C (stereo not drawn),inactive,inactive,inactive,inactive,–,inactive,inactive,inactive,14.7 µM (active),inactive,–,–,–,–,–,–,–
COc1ccnc(CS(=O)c2nc3cc(OC(F)F)ccc3[nH]2)c1OC (stereo not drawn),inactive,inactive,inactive,inactive,inactive,inactive,inactive,inactive,–,–,–,–,–,–,–,–,–
CC(C)=CCC/C(C)=C/COC=O,inactive,inactive,inactive,inactive,inactive,inactive,inactive,inactive,–,inactive,inactive,–,–,–,–,–,–
O=C[C@@H](O)[C@H](O)[C@H](O)CO,inactive,inactive,inactive,inactive,inactive,inactive,inactive,inactive,–,inactive,inactive,–,–,–,–,–,–
C=CC(C)(C)O,inactive,inactive,inactive,inactive,inactive,inactive,inactive,inactive,–,–,–,–,–,–,–,–,–
CO[Si](CCCn1c(=O)n(CCC[Si](OC)(OC)OC)c(=O)n(CCC[Si](OC)(OC)OC)c1=O)(OC)OC,inactive,inactive,inactive,inactive,inactive,inactive,inactive,inactive,–,inactive,inactive,–,–,–,–,–,–
O=C(Oc1ccccc1)c1ccc(O)cc1,inactive,inactive,inactive,inactive,inactive,inactive,inactive,inactive,–,inactive,inactive,–,–,–,–,–,–
CCCCCOC(=O)CCC,inactive,inactive,inactive,inactive,inactive,inactive,inactive,inactive,–,inactive,inactive,–,–,–,–,–,–
C=C[C@@H](C)CCC=C(C)C,inactive,inactive,inactive,inactive,inactive,inactive,inactive,inactive,–,–,–,–,–,–,–,–,–
CN(C)C(=N)N=C(N)N,inactive,inactive,inactive,inactive,inactive,inactive,inactive,inactive,–,inactive,–,–,–,–,–,–,–
Cc1ccc(C(=O)c2cc(O)c(O)c([N+](=O)[O-])c2)cc1,inactive,inactive,–,inactive,inactive,inactive,–,–,–,–,–,26.3 µM (active),27.2 µM (active),56 µM (active),–,–,–
CCC(O)CO (stereo not drawn),inactive,inactive,inactive,inactive,inactive,inactive,inactive,inactive,–,–,–,–,–,–,–,–,–
Fc1c(F)c(F)c(Br)c(F)c1F,inactive,inactive,inactive,inactive,inactive,inactive,inactive,inactive,–,inactive,inactive,–,–,–,–,–,–
CC(=O)C(=O)O,inactive,inactive,inactive,inactive,inactive,inactive,inactive,inactive,–,inactive,inactive,–,–,–,–,–,–
CCCCCC(=O)OCCc1ccccc1,inactive,inactive,inactive,inactive,inactive,inactive,inactive,inactive,–,–,–,–,–,–,–,–,–
O=C(O)c1ccc([N+](=O)[O-])cc1,inactive,inactive,inactive,inactive,inactive,inactive,inactive,inactive,–,–,–,–,–,–,–,–,–
c1ccc2[nH]ccc2c1,inactive,inactive,inactive,inactive,–,inactive,inactive,–,14.6 µM (active),–,–,–,–,–,–,–,–
O=C1C(c2[nH]c3ccc(S(=O)(=O)O)cc3c2O)=Nc2ccc(S(=O)(=O)O)cc21,inactive,inactive,inactive,inactive,–,inactive,inactive,inactive,27.6 µM (active),inactive,inactive,–,–,–,–,–,–
O=c1[nH]nnc2ccccc12,inactive,inactive,inactive,inactive,inactive,inactive,inactive,inactive,–,–,–,–,–,–,–,–,–
NCCNCCN,inactive,inactive,inactive,inactive,inactive,inactive,inactive,inactive,–,inactive,inactive,–,–,–,–,–,–

SMILES,outcome [1],outcome [2],outcome [3],outcome [4],outcome [5],outcome [6],outcome [7],outcome [8],AC50 [5],outcome [9],outcome [10],AC50 [3],AC50 [7],AC50 [8],AC50 [4],AC50 [6],AC50 [10]
CCO[Si](CCCS)(OCC)OCC,inactive,inactive,inactive,inactive,inactive,inactive,inactive,inactive,–,inactive,inactive,–,–,–,–,–,–
CCCCCCCCCCCCOCCO,inactive,inactive,–,–,–,–,–,inactive,33.4 µM (active),inactive,inactive,33.4 µM (active),57.4 µM (active),–,51.7 µM (active),50.2 µM (active),–
Sc1nc(S)nc(S)n1,inactive,inactive,inactive,inactive,inactive,inactive,inactive,inactive,–,–,–,–,–,–,–,–,–
OCCOCCOCCOCCO,inactive,inactive,inactive,inactive,–,inactive,inactive,inactive,40.5 µM (active),–,–,–,–,–,–,–,–
CC1=CCC2C(C1)C2(C)C (stereo not drawn),inactive,inactive,inactive,inactive,inactive,inactive,inactive,inactive,–,–,–,–,–,–,–,–,–
CCCCCCOC(=O)CCCCC,inactive,inactive,inactive,inactive,inactive,inactive,inactive,inactive,–,–,–,–,–,–,–,–,–
Cc1ccc(C=O)s1,inactive,inactive,inactive,inactive,inactive,inactive,inactive,inactive,–,inactive,inactive,–,–,–,–,–,–
Nc1ccc(F)c([N+](=O)[O-])c1,inactive,inactive,inactive,inactive,inactive,inactive,inactive,inactive,–,–,–,–,–,–,–,–,–
C=CC(=O)OCCOCCOCC,inactive,inactive,–,inactive,inactive,inactive,inactive,inactive,–,–,–,48.2 µM (active),–,–,–,–,–
CCN(CC)CCOC(=O)c1ccc(N)cc1,inactive,inactive,inactive,inactive,inactive,inactive,inactive,inactive,–,–,–,–,–,–,–,–,–
Nc1nc2ccc([N+](=O)[O-])cc2s1,inactive,inactive,inactive,inactive,–,inactive,inactive,–,5.26 µM (active),inactive,–,–,–,100 µM (active),–,–,–
CC(C)(C)c1n[nH]c(=S)n(N)c1=O,inactive,inactive,inactive,inactive,–,inactive,inactive,inactive,23.9 µM (active),–,inactive,–,–,–,–,–,–
C=O,inactive,inactive,inactive,inactive,inactive,inactive,inactive,inactive,–,inactive,inactive,–,–,–,–,–,–
CNC(=O)Oc1ccc2c(c1)[C@]1(C)CCN(C)[C@@H]1N2C,inactive,inactive,inactive,inactive,inactive,inactive,inactive,inactive,–,–,inactive,–,–,–,–,–,–
C=C(C)C(=O)NCCCN(C)C,inactive,inactive,inactive,inactive,inactive,inactive,inactive,inactive,–,–,inactive,–,–,–,–,–,–
CC(=O)C=CC1=C(C)CCCC1(C)C,inactive,inactive,inactive,–,inactive,inactive,inactive,inactive,–,–,inactive,–,–,–,3.8 µM (active),–,–
N#Cc1ccc(CC(=NNC(=O)Nc2ccc(OC(F)(F)F)cc2)c2cccc(C(F)(F)F)c2)cc1,inactive,inactive,inactive,inactive,–,inactive,inactive,inactive,53.1 µM (active),–,inactive,–,–,–,–,–,–
C=C(C)C(=O)Nc1ccc(Cl)c(Cl)c1,inactive,inactive,inactive,inactive,–,inactive,inactive,–,14.9 µM (active),–,inactive,–,–,79.9 µM (active),–,–,–
CC(=O)Nc1ccc(CC(=O)O)cc1,inactive,inactive,inactive,inactive,inactive,inactive,inactive,inactive,–,–,inactive,–,–,–,–,–,–
CCCC(=O)c1cc(O)c(O)cc1O,inactive,inactive,inactive,inactive,inactive,inactive,inactive,inactive,–,–,inactive,–,–,–,–,–,–
C=C(C)C(=O)O[C@H]1C[C@@H]2CC[C@@]1(C)C2(C)C,inactive,inactive,–,–,–,–,inactive,inactive,137 µM (active),–,–,148 µM (active),–,–,26.7 µM (active),100 µM (active),100 µM (active)
CCC(C)(O)CCC=C(C)C (stereo not drawn),inactive,inactive,inactive,inactive,inactive,inactive,inactive,inactive,–,–,inactive,–,–,–,–,–,–
O=C[C@H](O)[C@H](O)[C@H](O)CO,inactive,inactive,inactive,inactive,inactive,inactive,inactive,inactive,–,–,inactive,–,–,–,–,–,–
CCOc1ccccc1OCC,inactive,inactive,inactive,inactive,inactive,inactive,inactive,inactive,–,–,inactive,–,–,–,–,–,–
CC(=O)Nc1ccc(C)cc1C,inactive,inactive,inactive,inactive,inactive,inactive,inactive,inactive,–,–,inactive,–,–,–,–,–,–
COc1cc(C)cc(O)c1,inactive,inactive,inactive,inactive,inactive,inactive,inactive,inactive,–,–,inactive,–,–,–,–,–,–
COC(C)CCO (stereo not drawn),inactive,inactive,inactive,inactive,inactive,–,inactive,inactive,–,inactive,inactive,–,–,–,–,42.4 µM (active),–
